Laboratory results taken from ChEMBL document CHEMBL3988442, “University of Dundee, Small-Polar-MMV Screening Library” (2021).
Screen size: about 48,000 compounds; about 13,000 (27%) showed an effect of 50% or more. This is one part of the list.

These compounds were tested on Wolbachia pipientis (assay: Anti-Wolbachia Cell-Based Screen). Conditions: 5 µM.
Format: functional
Parameters: scale not given: in the data most compounds retested in dose-response had high values

Row | SMILES | Percent Effect [%]
1 | NC(=O)C1CCN(C(=O)c2cccn2Cc2cccs2)C1 (stereo not given) | 92.97
2 | Cc1csc(CN(C)C(=O)Nc2cc(F)cc(N3CCCC3)c2)n1 | 1.916
3 | CC1(C)CCC(C(=O)O)c2ccccc21 (stereo not given) | 1.78
4 | Cc1ccnc(N2CCN(C[C@]3(O)CCCN4CCCC[C@@H]43)CC2)c1 | -8.166
5 | CN(C)CCn1nc(C2CCN(S(=O)(=O)N(C)C)C2)c2cccnc21 (stereo not given) | 111.8
6 | CCC(C)NC(=O)c1cccc(CNC(=O)CC(F)(F)F)c1 (stereo not given) | 4.521
7 | CC(=O)Nc1ccc(CN(C)Cc2snnc2C)cc1 | 104.3
8 | CC(C)c1ccc(-c2nonc2N)cc1 | 135.4
9 | CN1CCCC(CNC(=O)N2CCN(Cc3ccon3)CC2)C1 (stereo not given) | -11.04
10 | Cc1nnc([C@@]23CCO[C@@H]2CCN(S(C)(=O)=O)C3)o1 | -9.969
11 | CCC(C#N)NC(=O)c1sccc1OC (stereo not given) | 86.18
12 | Cc1cc(C(=O)Nc2cnn(CC(=O)NC3CCCC3)c2)c(C)s1 | 2.888
13 | O=C(Cc1csc(-c2ccccc2F)n1)NCc1ccc(C(=O)O)cc1 | 91.75
14 | O=C(CCn1cnnn1)N1CCCC(CO)(CCCc2ccccc2)C1 (stereo not given) | 2.487
15 | CC(C)N1CCO[C@@H]2CN(C(=O)NCc3ccccc3)CC[C@@H]2C1.O=C(O)C(F)(F)F | 99.72
16 | CC(=O)N(C)C1CCN(C(=O)c2cccc3c2ccn3C)CC1 | 129.7
17 | O=C(NCC1CCCO1)Nc1nnc(C(F)(F)F)s1 (stereo not given) | 131.1
18 | CCC[C@H]1CN(CCS(C)(=O)=O)C[C@@H]1NC(=O)c1cc[nH]n1 | -12.34
19 | CC(C)N(C)Cc1noc2c1CN(C(=O)c1ccsc1)CC2 | 5.959
20 | Cc1ccc(NC(=O)N(CCO)CCO)c(OCc2ccccc2)c1 | -35.37
21 | Cc1cc(C)cc(N2CCN(C(=O)CCN3C[C@@H]4CC[C@H]3C4)CC2=O)c1 | 110.5
22 | CCc1ncc2c(n1)CN(Cc1nc(-c3cccs3)no1)CC2 | 94.19
23 | O=C(O)C(F)(F)F.c1coc(CN2CCO[C@H]3[C@@H](OCC4CC4)CC[C@@H]32)c1 | 73.75
24 | CCOc1ccc(S(=O)(=O)NC(=O)CCC2CCCO2)cc1 (stereo not given) | 0.3257
25 | CCNC(=O)N(Cc1ccoc1)C1CCCCC1 | -0.3193

Row | SMILES | Percent Effect [%]
26 | COCCNC(=O)c1ccc2c(=O)n3c(nc2c1)CCN(C)CC3 | 94.74
27 | NC(=O)C1Cc2ccccc2CN1CCC(=O)N1CCc2ccccc21 (stereo not given) | -4.733
28 | O=C(NCCc1cccnc1)c1nc2c(s1)CCCN2C(=O)C1CC1.O=C(O)C(F)(F)F | 99.18
29 | COc1ncccc1CN1Cc2nnn(C)c2C(COCC2CC2)C1.O=C(O)C(F)(F)F.O=C(O)C(F)(F)F (stereo not given) | -15.9
30 | CNS(=O)(=O)CCCN1CCCC1c1cc(C)on1 (stereo not given) | -6.242
31 | CN1CCC(c2cccc(Cc3ccccc3)n2)CC1 | 111.8
32 | O=C(O)C(F)(F)F.O=C(O)C(F)(F)F.O=C(O)c1cc2c(nc1NCC1CC1)CCN(C1CCOC1)CC2 (stereo not given) | -1.204
33 | Cn1nc2c(cc1=O)CN(Cc1ccc(-n3cccn3)cc1)CC2 | 6.074
34 | COCCC1COC2(CCN(C(=O)C3CCCCC3)CC2)C1 (stereo not given) | -0.113
35 | O=C(c1cc(-n2cccn2)ccn1)N1CCOc2ccc(F)cc21 | 11.86
36 | Cc1noc(C)c1CCCNC(=O)C1CCN(C(=O)C2CC2)CC1 | 11.33
37 | O=C(N[C@@H]1CNCCC[C@H]1O)c1ccc(OCCN2CCOCC2)cc1 | 0.8179
38 | CC(C)c1cccc(NC(=O)Cn2c(=O)n(C)c(=O)c3sccc32)c1 | 155.2
39 | C=C(C)CN1CCC(n2cc(C3CCCC3)nn2)CC1 | 14.96
40 | Fc1ccc(C2(NCc3ccccc3)CCOCC2)cc1 | -10.48
41 | O=C(O)C(F)(F)F.O=C(O)C(F)(F)F.c1cc(CN2CC[C@H]3CO[C@H](CN4CCOCC4)[C@H]3C2)cs1 | 117.2
42 | CCC1CN(C(=O)c2cnc(-c3ccccc3)s2)CCO1 (stereo not given) | -14.04
43 | CN(CCCc1nccn1C)c1nccc(N2CCC(O)C2)n1 (stereo not given) | 13.17
44 | Cc1cc(C(=O)NCc2cccnc2OC(C)C)no1 | -0.04653
45 | CS(=O)(=O)N1Cc2nccn2CC(Cn2ncccc2=O)C1 (stereo not given) | 1.411
46 | Cc1nnc2n1CCN(C(=O)CN1C(=O)CCOc3ccccc31)C2 | -10.74
47 | N#Cc1cn(C2CC2)c(=O)n(CC(O)c2ccc(OC(F)F)cc2)c1=O (stereo not given) | -10.28
48 | O=C(c1ccc(C2CCCO2)s1)N1CCN(c2ccccc2F)CC1 (stereo not given) | 2.107
49 | CC(C)N(C)Cc1cncc2c1CCN(C(=O)c1ccc[nH]1)C2.Cl.Cl | -17.08
50 | CCn1c(C)nnc1SCCNc1nc(C)ncc1S(C)(=O)=O | -10.91
